Screens: PubChem, several laboratories
Rows were chosen to be rich in hits. Some 2.2% of all compounds tested hit in one or more screens of this group.
TWEAK-Fn14 inh: inhibitors of TWEAK-Fn14 signaling, primary screen, luciferase reporter cells, uHTS | TWEAK-stimulated Fn14 reporter cells, luciferase luminescence, 8 h | inhibition, % at 10 µM | actives 2% (n = 360,000); in the data active = inhibition above about 50%
TROY NFkB inh: inhibitors of TROY-driven NF-kB signaling, primary screen, Q293 LMP1-TROYcd cells, NF-kB luciferase, uHTS; actives 0.98% (n = 360,000); Q293 LMP1-TROYcd NF-kB luciferase reporter, 4 h; inhibition, % at 10 µM;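 active = compounds whose plate-normalised and pattern-corrected inhibition of the luciferase reporter signal at the single screening dose is 50% or more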
LGR2 inh: inhibitors of bursicon-induced LGR2 CRE-luciferase signal, primary screen, cell-based, HEK293, CRE-luciferase reporter, bursicon stimulation; Drosophila bursicon receptor LGR2 (rickets); bursicon-stimulated, 4 h; inhibition, % at 9.99 µM; actives 0.35% (n = 380,000);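 active = drop in luminescence signal, shown as inhibition above about 50% in the replicate tests, limit read from the data, passing the limit was not always enough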;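 note: agonist challenge used bursicon conditioned medium at about half maximal strength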
HSP90 refold inh: HSP90 inhibitors, primary screen, cell lysate, luminescence. actives 0.91% (n = 290,000). inhibition, % at 5.6 µM. Rabbit reticulocyte lysate, luciferase refolding luminescence, 3 h. Heat shock protein HSP 90 (rabbit reticulocyte lysate; luciferase refolding). AID 1789, 2009;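 active = inhibition above the screen-wide mean plus 3 SD, computed separately per campaign, cut at about 16% in these data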;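 note: inhibitors lower the luminescence because luciferase stays unfolded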
Numbers stand for hits; i = inactive; ? = inconclusive; nt = not tested or not shown.

SMILES	TWEAK-Fn14 inh	TROY NFkB inh	LGR2 inh	HSP90 refold inh
CC(=O)Oc1ccccc1C(=O)C=Cc1cccc([N+](=O)[O-])c1	82.6	i	101.4	nt
C=CC[C@H](CC(=O)N(CCO)Cc1ccccc1)C(=O)N[C@@H](COC(=O)[C@@H](CC=C)Cc1ccc(F)cc1)Cc1c[nH]c2ccccc12	69.6	i	i	nt
O=C(/C=C\Nc1ccc2c(c1)OCO2)c1cccs1	i	i	i	i
O=P(CCCCCCCCCP(=O)(c1ccccc1)c1ccccc1)(c1ccccc1)c1ccccc1	i	55	nt	i
COc1cc(Br)cc(/C=C/c2ccc3cccc(O)c3n2)c1OC	i	i	i	i
C[C@@H]1CN([C@H](C)CO)C(=O)c2cccc(NC(=O)c3cnccn3)c2O[C@@H]1CN(C)C(=O)NC1CCCCC1	nt	nt	i	nt
CC(C)(C)NC(=O)CSc1nc2ccc(NC(=O)CSc3nnnn3Cc3ccccc3)cc2s1	73	50	nt	i
CCC(C)(C)c1ccc(OCCCC[n+]2ccc(C)cc2)c(C(C)(C)CC)c1	nt	nt	i	i
COc1cccc(C(=O)NCCC2=CCCCC2)c1	51	i	nt	i
O=C(C[C@H]1CC[C@@H]2[C@H](COC[C@H](O)CN2C(=O)c2ccccc2)O1)NC1Cc2ccccc2C1	nt	nt	i	nt
Cc1cc(C)c(C#N)c(Sc2nc(C)c([N+](=O)[O-])c(C)c2C#N)n1	82	i	?	nt
Clc1ccc(-c2csc(NNC3=NCCCCC3)n2)cc1	i	i	nt	i
Cc1noc(C)c1NC(=O)N(C)C[C@@H]1Oc2ccc(NC(=O)Nc3cccc4ccccc34)cc2CC(=O)N([C@H](C)CO)C[C@@H]1C	nt	nt	i	nt
COc1ccc(CN2C[C@@H](C)[C@H](OC)CN(C)C(=O)c3cc(NC(=O)C4CC4)ccc3OC[C@H]2C)cc1	nt	nt	i	nt
Cc1cccc(C(=O)OCC(=O)Nc2c(C)nn(-c3ccccc3)c2C)c1O	i	i	i	nt
O=C(C[C@@H]1C=C[C@H](NC(=O)c2cccnc2)[C@@H](CO)O1)NCc1ccc(Cl)c(Cl)c1	nt	nt	i	nt
Cc1c(C(=O)NCc2ccc3c(c2)OCO3)oc2ccc(S(=O)(=O)N3CCCCCC3)cc12	i	i	nt	i
CC(=O)NCCc1ccc(C(=O)COC(=O)c2ccco2)cc1	56	i	i	nt
Cc1ccc(/C=C/C(=O)N2CCN(S(=O)(=O)c3cccs3)CC2)o1	86	i	i	i
O=C1c2ccccc2C(=O)C1c1nccc2ccccc12	97	55	nt	i
O=S1(=O)CCN(c2ccccc2CC(c2c[nH]c3ccccc23)c2c[nH]c3ccccc23)CC1	63	i	i	nt
O=C(NC1CC1)C1=C[C@@H](c2ccc(Br)cc2)C[C@@H](OCCCCO)O1	i	51	nt	i
Cc1ccsc1CNc1ncnc2ccc(-c3c(C)noc3C)cc12	81	i	i	nt
COc1ccc(-c2c(C)nc3c(-c4ccccn4)cnn3c2N)cc1	56	59	i	i
COc1ccc(-c2cnc(C(O)c3ccccc3)[nH]2)cc1 (stereo not drawn)	i	50.8	i	nt
SMILES	TWEAK-Fn14 inh	TROY NFkB inh	LGR2 inh	HSP90 refold inh
COc1cccc(N=Nc2ccc(O)c3ncccc23)c1	52	i	i	i
CCOC(=O)Cc1csc(NC(=O)c2c(O)c3ccccc3n(CC(C)C)c2=O)n1	54	i	i	i
COc1ccc(/C=C/c2cc(-c3ccc(C)cc3)o[n+]2C)cc1	58	i	i	i
O=[N+]([O-])c1ccc(NCCOc2ccccc2Cl)nc1	51	i	i	i
C[C@@H]1CN([C@H](C)CO)S(=O)(=O)c2ccc(-c3cccnc3)cc2O[C@H]1CN(C)C(=O)C1CCC1	nt	nt	i	nt
O=C(Cc1ccc(F)cc1)Nc1nnc(SCC(=O)N2CCCCC2)s1	i	i	i	i
CN1OC[C@@H]2CN[C@H](c3ccc(-c4cc5ccccc5o4)cc3)C[C@@H]21	106	90	nt	nt
CCOC(=O)c1c(C(F)(F)F)cc(-c2ccc(F)cc2)nc1C	i	i	i	i
CCOc1ccccc1-n1nnnc1SCC(=O)NC(=O)Nc1ccc2c(c1)OCCO2	70	i	nt	i
O=C(NCC[C@@H]1CC[C@@H](NS(=O)(=O)c2cccc(F)c2)[C@@H](CO)O1)C1CCOCC1	nt	nt	i	nt
CC(C)c1ccc(CC(=O)N2CCC2(C)C(=O)Nc2cccc(C#N)c2)cc1 (stereo not drawn)	i	i	i	nt
Cc1nnc(NC(=O)C2CCN(C(=O)c3ccco3)CC2)s1	i	i	i	16
Cc1nc(Oc2ccc(S(=O)(=O)N3CCOCC3)cc2Cl)c2c3c(sc2n1)CCCC3	60	i	i	i
